# Sampled rows, rich in hits. Any-hit rate of the full collection: about 21%.
# Cycloheximide cs: Cycloheximide Counterscreen for Small Molecule Inhibitors of Shiga Toxin; 300,000 tested, 12% active; cell reporter, cycloheximide protein synthesis inhibition counterscreen; max response, %; AID 2314, 2010; in the data active = max response mostly above about 13%, no sharp cut-off; inactive = mostly below about 14%; also: read at 38.3 µM for the half of the compounds with a filed dose
# Shiga inhibitor: A qHTS for Small Molecule Inhibitors of Shiga Toxin; Vero cells, Shiga toxin protein synthesis inhibition reporter; inhibition, % at 38.7 µM; 290,000 tested, 9.2% active; AID 2315, 2010; in the data active = inhibition mostly above about 28%, no sharp cut-off; inactive = mostly below about 43%
# Pf growth 48h: Primary qHTS for delayed death inhibitors of the malarial parasite plastid, 48 hour incubation; P. falciparum luciferase growth in erythrocytes, 48 h; Potency, µM (highest dose often 28.7 µM), most hits filed as inhibitors; 310,000 tested, 5.9% active; AID 504832, 2011
#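 Erythrocytes infected with P. falciparum carrying an integrated firefly luciferase reporter (2% hematocrit, 0.1% parasitemia final) were exposed to compounds in RPMI 1640 with 0.5% Albumax at 37 C, 5% CO2. Growth inhibition was scored as reduced luminescence.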
# Pf growth 96h: Primary qHTS for delayed death inhibitors of the malarial parasite plastid, 96 hour incubation | P. falciparum luciferase reporter growth, 96 h | Potency, µM (series often up to 28.7 µM), most hits filed as inhibitors | 320,000 tested, 6.9% active | AID 504834, 2011
#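 96 h incubation, 37 C, 5% CO2, of luciferase-reporter P. falciparum-infected RBCs (2% hematocrit, 0.05% parasitemia final) with test compounds; endpoint luminescence.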
# NS1 function inh: qHTS Assay for Inhibitors of Influenza NS1 Protein Function. Potency, µM (highest dose often 46.1 µM). 270,000 tested, 0.4% active; calls by dose curve; also: actives are rising curves; nearly all actives have a fitted effect of over 50% in size
#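 A cell-based growth assay was used: compounds that relieve NS1-induced slow growth of budding yeast raise OD600. Assay medium was yeast nitrogen base with ammonium sulphate and -URA supplement, pH 6.0, with 2% galactose.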
# Hits are given with their value; . = inactive; ? = inconclusive; / = not tested or not shown. Unless noted, calls follow the shape of the dose curve; as a rule, active = well fitted inhibition curve with a large enough effect; inconclusive = small, poorly fitted or top-dose-only effect, or another doubt; inactive = no such curve, though single readings can be large or run the other way.
SMILES,Cycloheximide cs,Shiga inhibitor,Pf growth 48h,Pf growth 96h,NS1 function inh
CC(=O)c1sc2nc(-c3ccccc3)cc(C)c2c1N,.,.,.,.,.
COc1ccccc1C/C(N)=N/OC(=O)COc1cccc(C)c1,.,.,.,.,.
c1ccc(-c2ccccc2-c2nc(-c3cccnc3)no2)cc1,.,.,?,/,.
COc1cccc(-c2nnn(CC(=O)N3CCC(C)CC3)n2)c1,.,.,.,?,.
O=C(c1ccc([N+](=O)[O-])o1)N1CCN(c2nc3c(Cl)cccc3s2)CC1,/,/,1.3µM,1µM,/
CC(Oc1ccc(Br)cc1)C(=O)Nc1cc(S(=O)(=O)N2CCOCC2)ccc1N1CCCC1 (stereo not drawn),/,/,?,13µM,/
COc1cc(C(=O)Oc2ccc(/C=N/NC(=O)c3ccncc3)cc2)cc(OC)c1OC,.,.,.,.,.
O=C(NC1CCCCC1)C(c1cccs1)N(C(=O)c1ccccn1)c1ccccc1 (stereo not drawn),.,.,.,?,.
O=C(O)c1ccc(NC(=O)c2cc3ccccc3o2)cc1,21,.,.,.,.
O=C(COc1cccc2cccnc12)N/N=C/c1ccccc1O,.,.,?,?,.
Cc1cccc(NC(=O)/C(C#N)=C/c2ccc(F)cc2)n1,.,.,/,.,.
CN1CCC(N(C)S(=O)(=O)c2ccc(NC(=O)COc3ccc(Br)cc3Cl)cc2)CC1,/,/,4.15µM,2.08µM,/
COc1ccc(-c2cc(C(=O)OC(C)C(=O)Nc3c(C)n(C)n(-c4ccccc4)c3=O)c3ccccc3n2)cc1 (stereo not drawn),.,.,.,.,.
O=C(CN1C(=O)NC2(CCc3ccccc32)C1=O)c1ccc(F)c(F)c1 (stereo not drawn),/,/,.,.,/
C=CCNC(=O)C1CC(=O)N(c2ccc(OCC(=O)N3CCCC3)cc2)C1 (stereo not drawn),.,.,.,.,.
Cc1ccc(C2Nc3ccc4ccccc4c3C3=C2C(=O)CC(C)(C)C3)o1 (stereo not drawn),12.6,.,14.7µM,?,.
CNC(=O)c1ccc(OCc2ccccc2)c(OC)c1,19.7,.,.,/,.
O=C1c2ccccc2S(=O)(=O)N1Cc1nc2ccccc2s1,.,.,.,.,.
Cc1sc(NC(=O)c2ccc(F)cc2)c(CN2CCCCCC2)c1C,43,175,.,.,.
O=C(C1CCCCN1S(=O)(=O)c1ccc(F)cc1)N1CCN(c2ccccc2F)CC1 (stereo not drawn),.,.,.,4.7µM,.
O=C(Nc1cccc(Cl)c1)Nc1ccc2c(c1)OCO2,47.5,72.5,.,/,.
COc1cccc(N2CCN(c3ccc4nnc(CCC(=O)Nc5ccccn5)n4n3)CC2)c1,.,.,.,?,.
Cc1ccc(C)c(N(C(=O)Cn2nnc(-c3cccs3)n2)C(C(=O)NC2CCCC2)c2ccncc2)c1 (stereo not drawn),.,.,4.65µM,?,.
O=[N+]([O-])c1ccc(Sc2cccc3cccnc23)cc1,26,65,/,.,.
CCc1nnc(SCc2cn3c(C)cc(C)nc3n2)n1N,.,.,.,.,.
SMILES,Cycloheximide cs,Shiga inhibitor,Pf growth 48h,Pf growth 96h,NS1 function inh
CN(C)S(=O)(=O)c1cccc(NC(=O)c2ccc(S(=O)(=O)N3CCCC3)cc2)c1,/,/,.,?,/
Cc1ccc(CNc2ccc(S(=O)(=O)N3CCOCC3)cc2[N+](=O)[O-])cc1,.,.,.,10µM,.
O=C(N/N=C\c1ccncc1)c1ccc(Br)s1,13,.,.,.,.
Cc1ccc(S(=O)(=O)NCC(=O)N(c2ccccc2)C(C(=O)NCc2ccccc2)c2ccco2)cc1 (stereo not drawn),.,.,.,13.1µM,.
FC(F)(F)c1ccccc1-n1c(-c2cnccn2)n[nH]c1=S,41.2,53.3,.,.,.
CCOc1ccccc1NC(=O)/C=C/c1ccc(S(=O)(=O)N2CCOCC2)cc1,/,/,4.7µM,4.7µM,/
O=c1c2c3c(sc2nc2n1CCCS2)CCCC3,42,.,.,.,.
CC(=O)c1ccc(NS(=O)(=O)Cc2ccccc2)cc1,.,.,.,?,.
CCNC(=O)NC(=O)CSc1ccc(S(=O)(=O)N(C)C2CCCCC2)cn1,/,/,12µM,9.3µM,/
CCOc1cc(/C=C2\SC(=Nc3ccc(CC)cc3)NC2=O)ccc1OCC(=O)O,.,.,?,.,.
COc1ccccc1N1C(=O)N(C(C)=O)C2C1Nc1ccccc1N2C (stereo not drawn),.,.,4.7µM,?,?
COc1ccc(OC)c(NC(=O)c2cc3ccccc3cc2OC)c1,.,.,.,?,.
CC(C)N1CCc2c(sc(NC(=O)c3ccc(S(=O)(=O)N4CCOCC4)cc3)c2C(N)=O)C1,.,.,?,4.15µM,.
CCc1nnc(NC(=O)Nc2ccc(OC)cc2)s1,24.0,.,/,.,.
COc1ccc(-c2nc(C3CCCCC3)c3cc(OC)ccc3n2)cc1,/,/,.,.,/
COC(=O)c1cccc(Nc2c3c(nc4ccccc24)CCC3)c1,.,.,12µM,.,.
O=C(N/N=C/c1ccccc1OC(F)F)NC1CCCCC1,.,.,?,?,.
COc1ccccc1Oc1c(C)oc2c(CN(C)C)c(O)ccc2c1=O,.,.,.,?,.
CN(CCc1ccccn1)Cc1ccc(Cl)c(Cl)c1,.,.,.,.,.
O=C(NCC(O)c1ccc([N+](=O)[O-])cc1)c1cccc(S(=O)(=O)N2CCCC2)c1 (stereo not drawn),.,.,.,.,.
COc1ccc(CCNC(=O)/C=C/c2ccc3ccccc3n2)cc1OC,13.6,.,?,8.28µM,.
Nc1c2c3c(sc2nc(=O)n1N)CCCC3,.,.,.,6.57µM,.
CC(=O)c1cccc(NC(=S)NC(=O)c2ccccc2Cl)c1,21,83,.,.,.
CCN1CCc2c(sc(NC(=O)c3ccc(S(=O)(=O)N4CCCCCC4)cc3)c2C(=O)NC)C1,.,.,?,?,.
CC1CCC(NC(=O)N(CCCl)N=O)CC1 (stereo not drawn),/,/,5.4µM,6.7µM,/
SMILES,Cycloheximide cs,Shiga inhibitor,Pf growth 48h,Pf growth 96h,NS1 function inh
NC(=O)CC[C@H](NC(=O)c1ccc(F)cc1)C(=O)OCC(=O)Nc1ccc(N2CCOCC2)cc1,.,.,.,.,.
CCOC(=O)CN=C/C(C(=O)Nc1nccs1)=C(/C)O,.,.,.,.,.
Cc1c(NC(=O)Cn2ccc([N+](=O)[O-])n2)c(=O)n(-c2ccccc2)n1C,.,.,?,.,.
Cc1csc(NC(=O)c2cccs2)n1,55,100,.,/,.
COc1ccccc1NC(=O)C(=O)N/N=C(\C)CC(=O)Nc1ccc(OCc2ccccc2)cc1,.,.,.,.,.
O=C(NC(=S)Nc1ccccn1)c1ccco1,47,58,.,.,.
CCCC(=Nc1ccc(N)cc1)C1=C(O)C(C(=O)OC)C(C)(C)CC1=O (stereo not drawn),.,.,.,/,.
O=C(N/N=C/c1ccoc1)c1ccc(Br)cc1,36,36,.,?,.
C=CCc1cc(Cl)ccc1OCCCn1ccnc1,.,.,?,?,.
